Reference: PubChem BioAssay (NCI)
About 79,000 compounds went through this panel and 15% of them were active in at least one assay; those are over-represented in the sample as a whole. Cut-off read from the data, not from the text of the source: active = growth inhibition above about 70%; inactive = the rest.

How the values were obtained:
[1] = NCI Yeast Anticancer Drug Screen. Data for the rad50 strain (AID 155);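 note: 0% = growth of vehicle-only cultures of the same strain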; details: S. cerevisiae rad50 strain growth inhibition; at 50.0 µM; active compounds read high
Procedure, shortened: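 A DNA repair-deficient yeast mutant serves as the test organism; compound-induced growth inhibition is calculated against vehicle-treated cells.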

[2] = NCI Yeast Anticancer Drug Screen. Data for the mec2-1 strain (AID 157); details: S. cerevisiae mec2-1 strain, at 50.0 µM, active compounds read high
Procedure, shortened: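 Each compound was tested on mec2-1 yeast, a strain altered in DNA damage repair or cell cycle control. Growth inhibition is reported relative to vehicle.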

[3] = NCI Yeast Anticancer Drug Screen. Data for the sgs1 mgt1 strain (AID 161);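 note: 0% = growth of cultures given vehicle only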; details: S. cerevisiae sgs1 mgt1 strain, at 50.0 µM, active compounds read high
Procedure, shortened: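 Mutant yeast exposed to compound; growth scored against vehicle-only wells.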

[4] = NCI Yeast Anticancer Drug Screen. Data for the cln2 rad14 strain (AID 165);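 note: 0% = growth equal to vehicle treated cultures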; details: S. cerevisiae cln2 rad14 strain, at 50.0 µM, active compounds read high
Procedure, shortened: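 Test compounds were added to cln2 rad14 yeast cultures; inhibition of growth was then determined by comparison with vehicle treatment.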

[5] = NCI Yeast Anticancer Drug Screen. Data for the bub3 strain (AID 167); details: S. cerevisiae bub3 mutant strain, at 50.0 µM, active compounds read high
Procedure, shortened: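 Inhibition values come from growth of compound-treated mutant yeast normalised to vehicle-treated controls.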

[6] = NCI Yeast Anticancer Drug Screen. Data for the mlh1 rad18 strain (AID 175); details: S. cerevisiae mlh1 rad18 strain growth inhibition; at 50.0 µM; active compounds read high
Procedure, shortened: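 Inhibition values reflect reduced growth of mutant yeast versus vehicle-treated controls following compound exposure; the mutations affect DNA damage repair.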

Measured: growth inhibition

O=C1c2ccccc2C(=O)N1c1ccc(Cl)cc1
inactive: [1] 3.5% | [2] 9.9% | [3] 12.6% | [4] 1.2% | [5] 22.8% | [6] 6.85%

COc1ccc(NC(=O)C(=O)C(C(=O)c2ccccc2)C2OC(=O)c3ccccc32)c([N+](=O)[O-])c1 (stereo unspecified)
inactive: [1] 8.85% | [2] 5.6% | [3] -23.2% | [4] 26.1% | [5] 28.4% | [6] 8.1%

CSc1ccccc1C(C)(C)O
inactive: [1] 24.6% | [2] -2.55% | [3] 3.35% | [4] -29.8% | [5] -1.4% | [6] 26.4%

O=C1CSCN1N1CSCC1=O
inactive: [1] -5.85% | [2] 3.1% | [3] 7.85% | [4] -4.35% | [5] 8.95% | [6] 18.8%

COc1cc(NCCC(=O)O)c2ncccc2c1
inactive: [1] -25.1% | [2] -19.2% | [3] -41.9% | [4] -18.8% | [5] -24.2% | [6] 0.7%

O=C(Nc1ccccc1[N+](=O)[O-])OCCOc1ccccc1
inactive: [1] 1.65% | [2] 21.2% | [3] 6.8% | [4] -7.2% | [5] 30.8% | [6] -9.85%

O=[N+]([O-])c1ccc(C2=NCC=CCO2)cc1
inactive: [1] 18% | [2] 16.2% | [3] 7.55% | [4] -6.55% | [5] 4.5% | [6] 12.8%

Cc1nn(C)c2c1C(=O)N(C)CC(=O)N2C
inactive: [1] -25.1% | [2] -38.9% | [3] -22.9% | [4] -14.2% | [5] -20.8% | [6] -8.25%

CC1SC2=NC3=C(c4ccccc4C3=O)C(c3ccccc3Cl)N2C1=O (stereo unspecified)
inactive: [1] 15.8% | [2] 8.75% | [3] 8.55% | [4] 4.95% | [5] 17.9% | [6] 23.3%

CCC(=O)C(C)C(=O)C(=O)NCCNC(=O)C(=O)C(C)C(=O)CC (stereo unspecified)
inactive: [1] 19.9% | [2] -1.3% | [3] 2.75% | [4] -16.6% | [5] -8.5% | [6] -25.6%

O=C(Nc1ccccc1)NC1CCCC1
inactive: [1] 4.65% | [2] 7.85% | [3] -1.8% | [4] -5.5% | [5] -12.2% | [6] -1.2%

O=P(O)(O)c1ccccc1Br
inactive: [1] -13.1% | [2] -17.2% | [3] 4.85% | [4] -15.8% | [5] 2.3% | [6] 3.2%

Cc1cc(O)c([N+](=O)[O-])c(C)c1[N+](=O)[O-]
inactive: [1] 2.2% | [2] 35.2% | [3] 3.5% | [4] 41.2% | [5] 39.3% | [6] 0.25%

Cc1cn(CCCn2cnc3c(=O)[nH]cnc32)c(=O)[nH]c1=O
inactive: [1] -13.1% | [2] -22.1% | [3] -16.7% | [4] -3.15% | [5] -21.6% | [6] -3.25%

Clc1ccccc1-n1cccc1/C=N\N=C/c1cccn1-c1ccccc1Cl
inactive: [1] 0.15% | [2] 1.7% | [3] -6.1% | [4] -53.7% | [5] -1.8% | [6] -8%

COC/C(=N/Nc1ccc([N+](=O)[O-])cc1[N+](=O)[O-])C(C)(C)C
inactive: [1] -2.8% | [2] 16.4% | [3] 8.6% | [4] -26.3% | [5] -20.9% | [6] -16.8%

CCc1c2cc(OC)c(OC)cc2cc2c3cc(OC)c(OC)cc3cc[n+]12 (tested in a mixture with another compound)
inactive: [1] -23.1% | [2] -22.4% | [3] -20.1% | [4] -20.9% | [5] -42% | [6] -11.7%

C(/C=C\c1ccccc1)=Nc1ccccc1
inactive: [1] 8% | [2] -11.8% | [3] -4.55% | [4] 9.35% | [5] 0.2% | [6] 17.1%

O=C1NNC=Nc2ccc(cc2)S(=O)(=O)c2ccc(cc2)N=CNNC1=O
inactive: [1] 41.5% | [2] -1.9% | [3] -20.1% | [4] -9.15% | [5] -5.85% | [6] -45.9%

CCOc1c(N=Nc2ccc(Br)cc2)c(C)nn1C(N)=S
inactive: [1] -4.5% | [2] 33.9% | [3] 26.1% | [4] -0.3% | [5] 31.2% | [6] 45%

[N-]=[N+]=Nc1ccccc1C(=O)NCCNC(=O)c1ccccc1N=[N+]=[N-]
inactive: [1] -7.4% | [2] -31.9% | [3] 2.25% | [4] 6.85% | [5] 2.6% | [6] 6.75%

CC(=O)N(C)c1ccc(C)cc1
inactive: [1] -14.9% | [2] -1.05% | [3] -4.35% | [4] -27.6% | [5] -4.2% | [6] 7%

CCC1(CC)C(=O)C(CC)(CC)C1=O
inactive: [1] 44.5% | [2] 28.1% | [3] 38% | [4] 20.9% | [5] 39.1% | [6] 6.55%

C=C1CC2C(=O)N(c3ccccc3)C(=O)C2CC1n1[nH]c(=O)n(Cc2ccccc2)c1=O (stereo unspecified)
inactive: [1] 3.8% | [2] 3.1% | [3] 9.65% | [4] -29.8% | [5] 15.7% | [6] -5.7%

Cn1cnc([N+](=O)[O-])c1Sc1nc2ccccc2[nH]1
inactive: [1] -16.4% | [2] -10.3% | [3] -12.2% | [4] 3.65% | [5] -30.6% | [6] -19.1%

CN1CCC(c2ccccc2)(c2ccccc2)C(O)C1 (stereo unspecified)
inactive: [1] 1.15% | [2] -0.45% | [3] 13.7% | [4] 4.35% | [5] 3.3% | [6] 4.7%

CCOC(=O)C(NC(=O)c1ccccc1)C1NC(C(=O)O)C(C)(C)S1 (stereo unspecified)
inactive: [1] -23.1% | [2] 5.6% | [3] -5.1% | [4] -21.8% | [5] 0.8% | [6] 3.55%

COC(=O)C(NC(=O)c1ccccc1)C(c1c(O)cc(O)cc1O)P(=O)(OC)OC (stereo unspecified)
inactive: [1] -4.75% | [2] 10.3% | [3] 12.4% | [4] 3.35% | [5] 1% | [6] 18%

COc1coc(/C=C/C(=O)c2ccc(O)c(O)c2)cc1=O
inactive: [1] -11.9% | [2] 12.7% | [3] 10.3% | [4] -11.8% | [5] -6.25% | [6] -32.5%

Nc1cc(Cl)nc(N)n1
inactive: [1] -12.2% | [2] -16.4% | [3] 9.9% | [4] 0.1% | [5] -5.4% | [6] 17.6%

CCCCNC(=O)c1cccc(OC)c1OC
inactive: [1] 2.25% | [2] -1.55% | [3] 4.3% | [4] 2.35% | [5] -5.65% | [6] 3.45%

COC(=O)N/N=C(\C)C(CN1CCCCC1)C(C1=C(O)c2ccccc2OC1)c1ccccc1 (stereo unspecified)
inactive: [1] 6.15% | [2] 15.7% | [3] 5.25% | [4] 17.1% | [5] 4.9% | [6] 28.9%

S=C(NCCCN1Cc2ccccc2C1)Nc1ccccc1
inactive: [1] 15.4% | [2] -4.1% | [3] 3.15% | [4] -16.1% | [5] 4.85% | [6] -10.6%

CC1CC(c2ccccc2)(c2ccccc2)CN1C (stereo unspecified)
inactive: [1] -16.1% | [2] 9.4% | [3] 6.55% | [4] -45.3% | [5] 15.2% | [6] 8.5%

CC(C)c1cc(C(C)C)c(Cc2c(C(C)C)cc(C(C)C)cc2C(C)C)c(C(C)C)c1
inactive: [1] 15% | [2] 14.2% | [3] 0.3% | [4] 0.55% | [5] -2% | [6] 20.3%

Cc1cc(Br)ccc1N
inactive: [1] -3.15% | [2] 1.95% | [3] -9.5% | [4] -36.5% | [5] 19.1% | [6] 9.25%

CN(Cc1ccccc1)C(OCc1ccccc1)c1ccccc1 (stereo unspecified)
inactive: [1] 3.15% | [2] -13% | [3] 10.1% | [4] -8.3% | [5] 20.4% | [6] 5.4%

O=C(NO)c1ccc(Cl)cc1Cl
inactive: [1] 57.9% | [2] -0.8% | [3] 37.7% | [4] -11.9% | [5] 18.6% | [6] 43.7%

CCCOC(=O)c1ccc(C(C)C)cc1
inactive: [1] 1.1% | [2] 0.8% | [3] -5.3% | [4] 3.7% | [5] 2.25% | [6] -1%

Cn1c2ccccc2c2oc(CO)cc(=O)c21
inactive: [1] 13.2% | [2] 0.4% | [3] 5.8% | [4] 23.9% | [5] 10.4% | [6] 19.3%

Oc1ccccc1C=Nc1ccccc1N=Cc1ccccc1O.[Zn]
inactive: [1] 6.45% | [2] 4% | [3] -3.45% | [4] 26.5% | [5] -4.05% | [6] 12.9%
